Test results taken from PubChem BioAssay (NCI).
About 83,000 compounds went through this panel and 20% of them were active in at least one assay; those are over-represented in the sample as a whole.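 In brief: 96-well plates, 48 h treatment, single concentration, percent growth endpoint.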 Calls of active or inactive are those of the source. Rule for the calls: active = growth percent below 10; inactive = the rest.

Assays:
Experiment in all cases: NCI-60 one-dose screen, 48 h (100 = growth as untreated, 0 = no growth, -100 = all killed)
Conditions in all cases: 10 µM unless noted
T-47D breast = system: T-47D breast
BT-549 breast = system: BT-549 breast
MDA-MB-435 melanoma = system: MDA-MB-435 melanoma
SW-620 colon = system: SW-620 colon
MCF7 breast = system: MCF7 breast
HCT-116 colon = system: HCT-116 colon
HCC-2998 colon = system: HCC-2998 colon
KM12 colon = system: KM12 colon

Measured: growth

Nc1ncc(-c2ccc3ncnc(Nc4ccc(F)c(Cl)c4)c3c2)cn1
inactive: T-47D breast 26% | BT-549 breast 22.5% | MDA-MB-435 melanoma 84% | SW-620 colon 66.4% | MCF7 breast 27.1% | HCT-116 colon 21% | HCC-2998 colon 83.9% | KM12 colon 66.1%

CCn1c(SC)nnc1-c1cc2c([nH]c3ccccc32)c(-c2cccc(O)c2)n1
inactive: T-47D breast 10.8% | BT-549 breast 29.4% | SW-620 colon 33.1% | MCF7 breast 13.8% | HCT-116 colon 13.2% | HCC-2998 colon 41.5% | KM12 colon 11.5%
active: MDA-MB-435 melanoma -32.4%

CCN(CC)C(=O)C1CCN(C(=O)c2ccccc2)CC1
inactive: T-47D breast 98.4% | BT-549 breast 93.8% | MDA-MB-435 melanoma 104% | SW-620 colon 101% | MCF7 breast 96.6% | HCT-116 colon 99.2% | HCC-2998 colon 106% | KM12 colon 101%

COc1ccc(-c2nn(-c3ccc(NC(=O)c4cc(Cl)cc(Cl)c4)cc3)cc2-c2ccncc2)cc1Cl
inactive: T-47D breast 67.4% | BT-549 breast 66.8% | MDA-MB-435 melanoma 68.6% | SW-620 colon 68.6% | MCF7 breast 73.7% | HCT-116 colon 55.7% | HCC-2998 colon 49.6% | KM12 colon 29.7%

NC(CCCC(N)C(=O)c1ccccc1)C(=O)O (configuration not stated)
inactive: T-47D breast 89.9% | BT-549 breast 104% | MDA-MB-435 melanoma 105% | SW-620 colon 110% | MCF7 breast 91.2% | HCT-116 colon 99.2% | HCC-2998 colon 103% | KM12 colon 101%

CC(=O)N1N=C2N(Cc3ccccc3)C(=O)c3c(sc4c3CCCC4)N2C1c1cn(-c2ccccc2)nc1-c1ccc(Cl)cc1 (configuration not stated)
inactive: T-47D breast 80.8% | BT-549 breast 99.5% | MDA-MB-435 melanoma 95.4% | SW-620 colon 103% | MCF7 breast 92.4% | HCT-116 colon 96.8% | HCC-2998 colon 112% | KM12 colon 98%

O=C(Nc1cccc(-n2ccc3c(NC(=O)c4ccccc4)ncnc32)c1)Nc1ccc(Cl)c(C(F)(F)F)c1
inactive: T-47D breast 21.6% | BT-549 breast 45.9% | SW-620 colon 41.3% | MCF7 breast 20% | HCT-116 colon 17% | HCC-2998 colon 40.8% | KM12 colon 12.5%
active: MDA-MB-435 melanoma -7.53%

Cc1ncc(CO)c(C(=O)O)c1O
inactive: T-47D breast 78.4% | BT-549 breast 86.6% | MDA-MB-435 melanoma 106% | SW-620 colon 108% | MCF7 breast 98.9% | HCT-116 colon 78% | HCC-2998 colon 95.3% | KM12 colon 101%

O=C(c1ccccc1)[C@H]1[C@@H]2CCCN2[C@]2(C(=O)Nc3ccc(F)cc32)[C@]12C(=O)Nc1ccccc12
inactive: T-47D breast 65.6% | BT-549 breast 91.6% | MDA-MB-435 melanoma 92% | SW-620 colon 97.8% | MCF7 breast 82.5% | HCT-116 colon 76.5% | HCC-2998 colon 101% | KM12 colon 94.1%

CCOc1ccc(NC2=C(Cl)C(=O)c3ccccc3C2=O)cc1
inactive: T-47D breast 66.7% | BT-549 breast 77.6% | MDA-MB-435 melanoma 67.1% | MCF7 breast 46.1% | HCT-116 colon 80.6% | HCC-2998 colon 57.7% | KM12 colon 72.9%
active: SW-620 colon -51.3%

Cc1cn([C@]2(CF)O[C@H](CO)C2C)c(=O)[nH]c1=O (some centres not stated)
inactive: T-47D breast 119% | BT-549 breast 110% | MDA-MB-435 melanoma 133% | SW-620 colon 98.6% | MCF7 breast 120% | HCT-116 colon 100% | HCC-2998 colon 121% | KM12 colon 110%

O=[N+]([O-])c1ccc(NS(=O)(=O)c2cc(Cl)ccc2Cl)c2ccccc12
inactive: T-47D breast 56% | BT-549 breast 48% | MDA-MB-435 melanoma 52.3% | SW-620 colon 64.4% | MCF7 breast 46.4% | HCT-116 colon 45% | HCC-2998 colon 32.2% | KM12 colon 40.5%

O=[N+]([O-])c1ccc(NS(=O)(=O)c2ccccc2)c2ccccc12
inactive: T-47D breast 32% | BT-549 breast 37.2% | MDA-MB-435 melanoma 36.8% | SW-620 colon 49.6% | MCF7 breast 42.3% | HCT-116 colon 44.6% | HCC-2998 colon 36.7% | KM12 colon 40.1%

CCOc1ccc(Cc2nccc3cc(OCC)c(OCC)cc23)cc1OCC
inactive: T-47D breast 39.1% | BT-549 breast 49.1% | MDA-MB-435 melanoma 60.2% | SW-620 colon 39.1% | MCF7 breast 72.7% | HCT-116 colon 26.5% | HCC-2998 colon 52.2% | KM12 colon 49.3%

O=S(=O)(Nc1cccc2cc(OS(=O)(=O)c3ccccc3)ccc12)c1ccccc1
inactive: T-47D breast 45.5% | BT-549 breast 45.4% | SW-620 colon 29.5% | MCF7 breast 36.8% | HCT-116 colon 25.4% | HCC-2998 colon 96.4% | KM12 colon 36.3%
active: MDA-MB-435 melanoma -13.8%

O=C1OC(c2ccc(-c3ccccc3)cc2)=C/C1=C/C=C/c1ccccc1
inactive: T-47D breast 101% | BT-549 breast 111% | MDA-MB-435 melanoma 106% | SW-620 colon 97% | MCF7 breast 87.9% | HCT-116 colon 88% | HCC-2998 colon 106% | KM12 colon 103%

c1cncc(-c2nc3ccccc3[nH]2)c1
inactive: T-47D breast 103% | BT-549 breast 100% | MDA-MB-435 melanoma 121% | SW-620 colon 85.1% | MCF7 breast 85.1% | HCT-116 colon 93.8% | HCC-2998 colon 92.2% | KM12 colon 97.5%

C=C1C(=O)O[C@H]2[C@H]1CC/C(COC(=O)c1ccc(Cl)nc1)=C\CC[C@@]1(C)O[C@@H]21
inactive: BT-549 breast 10.3% | MDA-MB-435 melanoma 14.6% | HCC-2998 colon 95.5% | KM12 colon 82.8%
active: T-47D breast -31.1% | SW-620 colon -45.2% | MCF7 breast 7.96% | HCT-116 colon -80.6%

Cc1nccc2c3ccc(OCc4cn(-c5ccc(Br)cc5)nn4)cc3n(CCCc3ccccc3)c12
inactive: T-47D breast 104% | BT-549 breast 53.5% | MDA-MB-435 melanoma 18.7% | MCF7 breast 12.5% | HCT-116 colon 30.6% | HCC-2998 colon 35.6%
active: SW-620 colon 2.21% | KM12 colon 8.07%

COc1ccccc1S(=O)(=O)Nc1ccc2c3c(cc(-c4cnn(C5CC5)c4)nc13)C(=O)N2C
inactive: T-47D breast 69.9% | BT-549 breast 90% | MDA-MB-435 melanoma 52.4% | SW-620 colon 68.5% | MCF7 breast 29.6% | HCT-116 colon 60% | HCC-2998 colon 75.4% | KM12 colon 56.3%

COc1cc(/C=C/C(=O)c2c(C)n([O-])c3cc(C)c(C)cc3[n+]2=O)cc(OC)c1OC
inactive: T-47D breast 51.8% | BT-549 breast 23% | MDA-MB-435 melanoma 45.8% | SW-620 colon 50.1% | MCF7 breast 11.1% | HCT-116 colon 42.6% | HCC-2998 colon 85.5% | KM12 colon 69.8%

O=C1CCC(=O)N1C1CCCCC1
inactive: T-47D breast 85.8% | BT-549 breast 102% | MDA-MB-435 melanoma 99.5% | SW-620 colon 105% | MCF7 breast 96.2% | HCT-116 colon 99% | HCC-2998 colon 103% | KM12 colon 101%

O=C1C(Cl)=C(Nc2cccc3cc4ccccc4nc23)C(=O)c2ccccc21
inactive: T-47D breast 37.9% | BT-549 breast 91.7% | MDA-MB-435 melanoma 59% | SW-620 colon 31.1% | MCF7 breast 20.1% | HCT-116 colon 17% | HCC-2998 colon 50.7% | KM12 colon 52.3%

CCCCCCCCCCCCCCCCNc1ccccc1
inactive: T-47D breast 88.6% | BT-549 breast 71.7% | MDA-MB-435 melanoma 111% | SW-620 colon 108% | MCF7 breast 90.1% | HCT-116 colon 101% | HCC-2998 colon 105% | KM12 colon 88.7%

CC(CCC(=O)O)[C@H]1CCC2C3C(=O)C[C@@H]4CC(=O)CC[C@]4(C)C3CC(=O)[C@@]21C (some centres not stated)
inactive: T-47D breast 97% | BT-549 breast 112% | MDA-MB-435 melanoma 96.5% | SW-620 colon 98.7% | MCF7 breast 105% | HCT-116 colon 112% | HCC-2998 colon 103% | KM12 colon 108%

Nc1n[nH]c2cccc(C#Cc3cccc(NC(=O)c4cccc(C(F)(F)F)c4)c3)c12
active: HCT-116 colon 9.05%
inactive: T-47D breast 25.3% | BT-549 breast 46.2% | MDA-MB-435 melanoma 30.1% | SW-620 colon 46.1% | MCF7 breast 39.9% | HCC-2998 colon 26.2% | KM12 colon 38.5%

S=c1n(CNc2ccc(Cl)nn2)nc(-c2cc(Cl)cc(Cl)c2Cl)n1/N=C/c1ccc(Cl)cc1
inactive: T-47D breast 101% | BT-549 breast 106% | MDA-MB-435 melanoma 89.3% | SW-620 colon 103% | MCF7 breast 87.4% | HCT-116 colon 83.8% | HCC-2998 colon 88.6% | KM12 colon 97.1%

COc1cc(-c2nc3sc(C)cn3c2/C=C2\C(=O)Nc3ccccc32)c(Br)c(OC)c1OC
active: MDA-MB-435 melanoma -8.78% | MCF7 breast 1.61%
inactive: T-47D breast 51.5% | BT-549 breast 14.8% | SW-620 colon 21.2% | HCT-116 colon 22% | HCC-2998 colon 97% | KM12 colon 15.1%

CN(CCNCc1ccccn1)CCNCc1ccccn1
active: T-47D breast 0.513% | BT-549 breast -2.61% | MDA-MB-435 melanoma -30.7% | SW-620 colon 4.13% | MCF7 breast 6.52% | HCT-116 colon -25.2% | HCC-2998 colon -46.8% | KM12 colon -0.112%
